The list is not random: actives were taken first. Their share in the collection is about 12%.
JMJD2A Tudor: inhibitors of human JMJD2A Tudor domain. O75164. AlphaScreen JMJD2A-Tudor / H3K4me3 peptide binding. Potency, µM (titrated, usually from 114 µM), actives largely listed as inhibitors. 4.4% of 390,000 active. AID 504339; also: nearly all actives have a fitted effect of over 50% in size
Sfp PPTase inh: inhibitors of Bacillus subtilis Sfp phosphopantetheinyl transferase | Q9F4F7 | Biochemical Sfp PPTase activity, qHTS | AID 1490 | Potency, µM, most hits filed as inhibitors | 3.5% of 310,000 active;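 also: the enzyme is Sfp with the accession as filed and its product quenches rhodamine fluorescence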
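Buffer: 50 mM Hepes-Na pH 7.6, 10 mM MgCl2, 0.01% Nonidet P-40, 0.01% BSA. Enzyme 15 nM, pre-exposed to compound 15 min; substrates then added and fluorescence change tracked over 30 min.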
TDP1 inh: TDP1 (human) enzyme inhibition | Q9NUW8 | recombinant TDP1, AlphaScreen DNA substrate cleavage | Potency, µM (titrated, usually from 130 µM), actives largely listed as inhibitors | 0.28% of 350,000 active; also: nearly all actives have a fitted effect of over 40% in size
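Steps: enzyme plus compound, 15 min RT; add biotin/phosphotyrosine-FITC oligonucleotide (15 nM final), react 5 min; add donor/acceptor beads (10 ug/ml final), 10 min; read AlphaScreen. Tdp1 at 1 nM final.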
G9a block: G9a (human) methyltransferase inhibition; Q96KQ7; G9a H3K9 monomethylation, AlphaScreen, 2 h; 8.8% of 350,000 active; Potency, µM (doses to about 102 µM), actives largely listed as inhibitors; also: nearly all actives have a fitted effect of over 75% in size
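Step 1: enzyme (final 20 nM) with compound, 15 min RT. Step 2: substrate peptide 500 nM and SAM 20 uM, 2 h RT. Step 3: anti-H3K9me1 antibody and AlphaScreen beads, 10 min, then plate read.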
BAZ2B inh: inhibitors of human BAZ2B bromodomain | Q9UIF8 | AlphaScreen BAZ2B-H3K14Ac peptide displacement | Potency, µM (top dose mostly 114 µM), usual class: inhibitors | 4.4% of 360,000 active | AID 504333; also: nearly all actives have a fitted effect of over 60% in size
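BAZ2B 50 nM plus b-H3(5-23)K14Ac 50 nM, PBS pH 7.4/0.01% Tween-20, 30 min RT; compound added (max 110 uM), 30 min RT; streptavidin donor/Ni-chelate acceptor beads 10 ug/mL final, 20 min dark; AlphaScreen read.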
HP1b binding inh: inhibitors of HP1-beta chromodomain binding to methylated histone tails. AlphaScreen HP1-beta / biotin-H3K9me3 peptide binding. Potency, µM (titrated, usually from 114 µM), most hits filed as inhibitors. 0.56% of 390,000 active. AID 540317; also: nearly all actives have a fitted effect of over 70% in size
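AlphaScreen: HP1-beta (50 nM) preformed 30 min with biotin-H3(1-18)K9me3 peptide (50 nM) in PBS pH 7.4, 0.01% Tween-20. Compound added for 30 min at RT, then streptavidin donor/nickel chelate acceptor beads (10 ug/mL) for 30 min.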
Hits are given with their value; [ ] = dose if it differs, or a comment. Calls follow the shape of the dose curve; as a rule, active = well fitted curve in the direction sought with a large enough effect; inconclusive = small, poorly fitted or top-dose-only effect, or another doubt; inactive = no such curve, though single readings can be large; an effect the other way counts as inactive or inconclusive.

For N#CC1=C(SCC(=O)Nc2ccc(C(=O)O)cc2)NC(=O)CC1c1ccco1 (stereo not drawn) the results were JMJD2A Tudor inactive, Sfp PPTase inh 31.6µM, BAZ2B inh inactive and HP1b binding inh inactive.
Screening CCOC(=O)c1n[nH]n2c1nc(=S)c1ccccc12 returned JMJD2A Tudor 89µM, Sfp PPTase inh inconclusive, G9a block 10µM, BAZ2B inh inactive and HP1b binding inh inactive.
Screening CCNC(=O)Cc1ccc(S(=O)(=O)N2CCOCC2)s1 returned JMJD2A Tudor inactive, TDP1 inh inactive, G9a block inactive, BAZ2B inh inactive and HP1b binding inh inactive.
`O=c1ccc(C(F)(F)F)cn1Cc1cc(=O)n2cc(Br)ccc2n1` gave JMJD2A Tudor inactive, Sfp PPTase inh inactive, G9a block 4.5µM, BAZ2B inh 79µM and HP1b binding inh inactive.
Screening c1nc(NC2CC2)c2cc(-c3ccoc3)ccc2n1 returned Sfp PPTase inh inconclusive and G9a block inactive[0.501 µM].
Screening CO/N=C/C=C1/N(C)c2ccccc2C1(C)C returned JMJD2A Tudor inactive, Sfp PPTase inh inactive, TDP1 inh inactive, G9a block 50µM, BAZ2B inh inconclusive and HP1b binding inh inactive.
Screening CCCCn1c(N2CCC(Cc3ccccc3)CC2)nc2c1c(=O)[nH]c(=O)n2C returned JMJD2A Tudor 50µM, Sfp PPTase inh inconclusive, TDP1 inh inactive, G9a block inconclusive, BAZ2B inh inconclusive and HP1b binding inh inconclusive.
COC(=O)C1=C(C)N(CCc2ccccc2)C(=O)/C1=C\c1ccco1 was read as JMJD2A Tudor 39.8µM, Sfp PPTase inh 50.1µM, TDP1 inh inactive, G9a block 31.6µM, BAZ2B inh 35.5µM and HP1b binding inh inactive.
For Cc1cc(N2CCN(c3ccc([N+](=O)[O-])c4cccnc34)CC2)c2ccccc2n1 the results were JMJD2A Tudor inactive, Sfp PPTase inh inactive, TDP1 inh inactive, G9a block inactive, BAZ2B inh inactive and HP1b binding inh inactive.
COc1ccccc1N1CCN(CC(O)COc2ccc(Cl)c(C)c2)CC1 (stereo not drawn) was read as JMJD2A Tudor 89.1µM, G9a block inconclusive, BAZ2B inh inconclusive and HP1b binding inh inactive.
Screening O=S(=O)(Nc1ncnc2sc3c(c12)CCC3)c1cc(F)ccc1F returned JMJD2A Tudor inactive, Sfp PPTase inh inactive, TDP1 inh inactive, BAZ2B inh inactive and HP1b binding inh inactive.
For CCN=c1scc(C)n1/N=C/c1cc(Br)c(O)c(OC)c1 the results were JMJD2A Tudor 79.4µM, Sfp PPTase inh inactive, TDP1 inh inactive, G9a block 10µM, BAZ2B inh 12.6µM and HP1b binding inh inconclusive.
Cc1ccc(-n2cccc2/C=C2/C(=N)N3C(=NC2=O)SN=C3S(C)(=O)=O)cc1 was read as JMJD2A Tudor 16µM, Sfp PPTase inh inactive, TDP1 inh inactive, G9a block 40µM, BAZ2B inh 45µM and HP1b binding inh inactive.
COc1ccccc1N1C(=O)[C@@H]2[C@H](C1=O)[C@H](C(=O)c1ccc(OC(C)=O)cc1)N1N=CC=C[C@@H]21 was read as JMJD2A Tudor inactive, Sfp PPTase inh inactive, TDP1 inh inconclusive, G9a block 5µM, BAZ2B inh inactive and HP1b binding inh inactive.
O=C(c1n[nH]c2c1CCCC2)n1ccnc1 was read as Sfp PPTase inh inactive, TDP1 inh inactive, G9a block inactive and BAZ2B inh inactive.
Screening COc1cc(/C=N/NC(=O)C(=O)NCC2CCCO2)ccc1O (stereo not drawn) returned JMJD2A Tudor inactive, Sfp PPTase inh inactive, TDP1 inh inactive, G9a block inactive, BAZ2B inh inactive and HP1b binding inh inactive.
Screening Cc1ccc(S(=O)(=O)N2CCOCC2)cc1NC(=O)CSc1nc2ccccc2c(=O)n1Cc1ccccc1 returned JMJD2A Tudor inactive, Sfp PPTase inh inactive, TDP1 inh inactive, G9a block inactive, BAZ2B inh inactive and HP1b binding inh inactive.
Screening CCSc1nnc(N2C(=O)C(O)=C(C(=O)c3ccco3)C2c2cccc(OC)c2)s1 (stereo not drawn) returned JMJD2A Tudor 89µM, Sfp PPTase inh inconclusive, TDP1 inh inactive, G9a block 35µM, BAZ2B inh inconclusive and HP1b binding inh inactive.
Screening Cc1ccc(C(C)C)c(OCCCCN2CCNCC2)c1 returned JMJD2A Tudor 7.08µM, Sfp PPTase inh 56.2µM, G9a block 3.98µM, BAZ2B inh 28.2µM and HP1b binding inh inconclusive.
Screening Oc1cnc2ccccc2c1CN1CCOCC1 returned JMJD2A Tudor inactive, Sfp PPTase inh inactive, TDP1 inh inactive, G9a block inconclusive, BAZ2B inh inactive and HP1b binding inh inactive.
`Cc1cc(C)n(CCC(=O)Nc2ccc(Cl)cc2)n1` gave JMJD2A Tudor inconclusive, TDP1 inh inactive, G9a block inactive, BAZ2B inh inactive and HP1b binding inh inactive.
`COc1cc(C(=O)NCCC2=CCCCC2)ccc1OC1CCN(C(C)=O)CC1` gave JMJD2A Tudor inactive, Sfp PPTase inh inactive, TDP1 inh inactive, BAZ2B inh inactive and HP1b binding inh inactive.
Screening Nc1nc(=S)c2[nH]c(=S)[nH]c2[nH]1 returned JMJD2A Tudor 3.2µM and HP1b binding inh inactive.
`O=c1c2oc3ccccc3c2[nH]c(=S)n1-c1ccc(F)cc1` gave JMJD2A Tudor inactive, Sfp PPTase inh 79.4µM, TDP1 inh inactive, G9a block 50.1µM and HP1b binding inh inactive.
For Cc1cccc(C)c1Nc1c(-c2ccc(N3CCOCC3)cc2)nc2cnccn12 the results were JMJD2A Tudor inconclusive, Sfp PPTase inh inactive, TDP1 inh inactive, G9a block inconclusive, BAZ2B inh inactive and HP1b binding inh inactive.
Screening Cc1[nH]c2ccccc2c1/C=N/NC(=O)c1cc(C(C)(C)C)[nH]n1 returned JMJD2A Tudor inactive, Sfp PPTase inh inactive, TDP1 inh inactive, BAZ2B inh 70.8µM and HP1b binding inh inactive.
For Fc1ccc(-n2c(Cn3nnc4ccccc43)n[nH]c2=S)cc1 the results were JMJD2A Tudor 18µM, Sfp PPTase inh inactive, TDP1 inh inactive, BAZ2B inh inconclusive and HP1b binding inh inactive.
`CC(C)Cc1ccc(S(=O)(=O)Nc2ccccn2)cc1` gave JMJD2A Tudor inactive, Sfp PPTase inh inactive, TDP1 inh inactive, G9a block inactive, BAZ2B inh inactive and HP1b binding inh inactive.
For Cc1nn(CC2CC2)c(=O)n1-c1ccc(F)cc1 the results were JMJD2A Tudor inactive, Sfp PPTase inh inactive, TDP1 inh inactive, G9a block inactive, BAZ2B inh inactive and HP1b binding inh inactive.
Screening Cc1cc2c(OCC(O)CNC3CCCCC3)cccc2[nH]1 (stereo not drawn) returned JMJD2A Tudor inconclusive, Sfp PPTase inh inactive, TDP1 inh inactive, G9a block inconclusive, BAZ2B inh inactive and HP1b binding inh inactive.
